# Compound activity (PubChem BioAssay)
# An excerpt weighted towards active compounds, which were near 2.4% of everything screened.
# D2 ag-1: agonists of human D2 dopamine receptor (beta-arrestin). P14416. DiscoveRx PathHunter D2 beta-arrestin, luminescence, 90 min; 100% = 57 uM dopamine signal. activation, % (concentration not given with the values). 360,000 compounds, 0.084% hits; in the data active means activation above about 40%; inconclusive means between about 15% and that limit
# Target sequence (P14416 whole entry, looked up): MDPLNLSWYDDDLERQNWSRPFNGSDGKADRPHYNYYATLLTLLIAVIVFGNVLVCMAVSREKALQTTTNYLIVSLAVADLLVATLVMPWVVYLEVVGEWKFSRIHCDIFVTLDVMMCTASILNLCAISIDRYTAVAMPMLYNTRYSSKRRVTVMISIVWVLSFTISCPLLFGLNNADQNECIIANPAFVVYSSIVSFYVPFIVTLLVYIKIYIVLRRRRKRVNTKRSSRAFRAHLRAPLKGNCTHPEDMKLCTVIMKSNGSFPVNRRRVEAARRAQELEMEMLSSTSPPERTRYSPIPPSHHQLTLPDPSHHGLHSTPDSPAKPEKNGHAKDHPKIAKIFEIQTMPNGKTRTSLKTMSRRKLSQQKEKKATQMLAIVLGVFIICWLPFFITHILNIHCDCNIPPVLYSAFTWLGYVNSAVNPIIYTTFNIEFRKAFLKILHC
#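 Agonist mode: compounds alone added to overnight-plated D2 PathHunter cells for 90 min at 37 C, with 57 uM final dopamine (EC100) defining full response. Beta-arrestin recruitment detected by chemiluminescent reagent, read after 1 h at ambient temperature.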
# D2 PAM-1: positive allosteric modulators of human D2 dopamine receptor. P14416. DiscoveRx D2 beta-arrestin cells, luminescence, 90 min; 100% = 57 uM dopamine signal. potentiation, % (no concentration beside the values). 360,000 compounds, 0.23% hits; in the data active means potentiation above about 50%; inconclusive means mostly about 30% to 49%
#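 PathHunter beta-arrestin assay in DiscoveRx D2 cells. Compounds were added with an EC20 of dopamine (50 nM final) for 90 min at 37 deg C. Luminescence was read 1 h after detection reagent, with 57 uM dopamine as the EC100 control.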
# D2 antagonist: D2 dopamine receptor (human) antagonism; P14416; HEK293 TREx D2 cells, calcium flux, dopamine EC80; inhibition, % at 10 µM; 340,000 compounds, 2% hits; in the data active means inhibition above about 30%; inactive means below that, where a call was filed; further: 0% is about no effect
#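 Calcium mobilization kinetics were recorded at 1 s intervals in tetracycline-induced HEK293 T-REx D2 cells, first for 180 s after compound addition and then 180 s after EC80 dopamine.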
# D2 ag-2: activates the human D2 dopamine receptor | P14416 | HEK293 T-REx D2 cells, calcium flux agonist mode | activation, % at 2 µM | 340,000 compounds, 0.53% hits | AID 485358;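 active means activation over 3 SD above normal in the single-dose calcium agonist read, cut at about 30% in these data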; further: 0% is about no effect
#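 Agonism is scored from calcium flux in a force-coupled, inducible HEK293 cell line expressing D2, read kinetically for 180 s after compound addition against dopamine controls.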
# D2 PAM-2: positive allosteric modulators of human D2 dopamine receptor; P14416; HEK293 T-REx D2, calcium flux, EC20 dopamine potentiation; potentiation, % at 10 µM; 340,000 compounds, 0.34% hits;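 active means potentiation over 3 SD above the plate norm, cut at about 30% in these data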; further: 0% is about no effect
#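 Using a no-wash calcium dye in inducible, force-coupled HEK293 Trex cells expressing D2, we tracked fluorescence each second for 180 s after compound, then for 180 s after EC20 dopamine to detect augmented signalling.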
# * = called active by the depositor; ? = inconclusive; nt = no result shown.
SMILES,D2 ag-1,D2 PAM-1,D2 antagonist,D2 ag-2,D2 PAM-2
COc1ccccc1NC(=O)NCC(c1ccco1)N1CCCCC1 (configuration not stated),-4,-28,39*,0,-15
CC1c2ccccc2N(NC(=O)Cc2ccccc2)C1C (configuration not stated),3,-12,18,0,9
COc1ccc(OC)c(NS(=O)(=O)c2ccc(Br)s2)c1,nt,nt,-3,-1,-9
CCOc1ccc(CCNC(=O)Cn2cccc2C(=O)c2ccccc2)cc1OCC,-1,-1,-2,0,11
CCc1cc(C(=O)NNC(=S)NC2CCCCC2)cs1,-5,-23,4,-1,1
CCN(CC)CCn1c(=S)[nH]c2cc(C(=O)NCc3ccc(C)cc3)ccc2c1=O,0,-14,36*,0,-12
COc1cc2c(cc1NC(=O)CSc1cccc[n+]1[O-])oc1ccccc12,-4,-24,2,1,-11
O=C(Cc1c(F)cccc1Cl)NC1CCN(Cc2ccccc2)CC1,-7,-52,nt,nt,nt
CC(=O)c1ccc(N2CCN(C(=O)/C=C/c3ccc(S(=O)(=O)N4CCOCC4)cc3)CC2)cc1,-3,-7,50*,1,-8
COc1ccc(CN2CCN(CCCc3ccccc3)CC2)c(OC)c1,nt,nt,-11,0,-18
O=C(NC1CCCC1)c1ccc2c(c1)N(Cc1ccccc1)CCS2,2,3,-6,0,-4
COc1ccc(N2CCN(CCOc3ccc4c(C)cc(=O)oc4c3)CC2)cc1,-1,-42,72*,1,-34
O=C(/C=C/c1cccc([N+](=O)[O-])c1)NCC1CCCO1 (configuration not stated),-1,-33,60*,-1,1
CNC(=O)c1c(NC(=O)c2ccc(S(=O)(=O)N(C)c3ccccc3)cc2)sc2c1CCN(C(C)C)C2,-2,15,19,84*,-3
O=C(CSc1nc2ccccc2s1)N1CCOCC1,-1,4,-19,1,15
Cc1noc(-c2ccc(Cl)cc2)c1C(=O)O/N=C(\N)c1ccc(C(C)(C)C)cc1,47*,151*,nt,nt,nt
COC(=O)/C(=C/c1ccccc1)NC(=O)c1ccco1,-1,-2,39*,0,2
O=C(CN(C(=O)Cn1nnc(-c2ccc(F)cc2)n1)c1cccc(F)c1)NC1CCCC1,4,-4,-6,0,9
O=C1C(=O)c2cccnc2-c2ncccc21,56*,?,nt,nt,nt
CCCCC(CC)CNC(=O)C1CCCN(S(=O)(=O)c2cnc[nH]2)C1 (configuration not stated),-2,-6,-14,0,6
Cc1ccc(COC(=O)c2cccc(S(=O)(=O)N3CCCCCC3)c2)cc1,0,-14,43*,1,12
O=C(CC1SC(N2CCCCC2)=NC1=O)Nc1ccc(C(=O)Nc2ccccc2)cc1 (configuration not stated),-4,-15,6,0,2
C/C(=N\NC(=O)c1ccccc1F)c1ccc(C#N)cc1,0,-4,36*,2,5
COc1ccc(-n2nc([N+](=O)[O-])c(=NCCc3ccc(Cl)cc3)n2O)cc1,14,87*,-1,0,15
CCC(Sc1nnc(C)n2c1cc1sccc12)C(=O)Nc1ccccc1F (configuration not stated),nt,nt,nt,0,nt
SMILES,D2 ag-1,D2 PAM-1,D2 antagonist,D2 ag-2,D2 PAM-2
CN(c1ccccc1)S(=O)(=O)c1ccc(C(=O)NCc2ccccc2CN2CCCC2)cc1,-2,-37,0,0,-20
CC(=O)Nc1cccc(NC(=O)COC(=O)C2CC3CCCC(C2)C3=O)c1 (configuration not stated),4,-14,7,0,0
CC(C)[C@H](NC(N)=O)C(=O)NCCc1ccc(Cl)cc1,-4,-3,-4,0,-2
O=C(c1ccc(Oc2ccc([N+](=O)[O-])cc2)cc1)N1CCCCCC1,-6,-3,3,-1,-3
CCNC(=S)NC1CC2CCCC(C1)N2Cc1ccco1 (configuration not stated),2,-25,6,0,-19
Cc1cc(C)n(C(=O)CSc2ccc(Cl)cc2)n1,2,4,4,0,-7
COc1ccccc1C(=O)NCCC(=O)NCCOc1ccccc1,-2,-3,-10,0,-1
CCN(c1ccccc1C)S(=O)(=O)c1cc2c3c(c1)CCN3C(=O)CC2,1,9,nt,nt,-3
CCN1CCC[C@H]1CNC(=O)c1cc(S(N)(=O)=O)ccc1OC,nt,nt,87*,1,-23
O=C1NCCN1Cc1ccc(Cl)cc1,1,-8,-13,0,49*
O=C(NCCCN1CCCCC1)c1ccc2c(c1)NC(=O)C(N1CCCCC1)S2 (configuration not stated),-6,-48,47*,0,-21
NS(=O)(=O)c1ccc(NC(=O)c2c(Cl)cccc2Cl)cc1,-4,-7,-3,0,17
Cc1c(/C=C(\C#N)C(=O)NCc2ccccc2)cc(C#N)n1C,-6,-19,37*,0,-18
S=C(NCc1ccc(Cl)cc1)NC1CCN(Cc2ccccc2)CC1,7,-20,71*,2,-27
CC(=O)c1ccc(S(=O)(=O)N2CCN(C(=O)c3ccc(-n4nc(C)c(Cl)c4C)cc3)CC2)cc1,3,-6,31*,22,-1
CCCN1CCN(C(=O)Nc2cccc(C(F)(F)F)c2)CC1,-3,-15,52*,-1,-11
Cc1cccc(-c2nc3ccccc3c3nncn23)c1,0,0,-19,1,5
O=C(c1ccco1)N1CCN(C23CC4CC(CC(C4)C2)C3)CC1,-1,-9,0,9,1
COc1cc(-c2nc(C(=O)NC3CCN(Cc4ccccc4)CC3)cc3c2[nH]c2ccccc23)cc(OC)c1OC,-6,-90,74*,0,-24
CCOC(=O)c1cc2n(c1/N=C/N(C)C)-c1ccccc1C2=O,-4,-4,15,36*,4
COCOCCn1cc(CN2CCS(=O)(=O)N(Cc3ccc(-c4cccc(CO)c4)cc3)C(C(C)C)C2=O)nn1 (configuration not stated),-8,-1,nt,nt,nt
COc1ccccc1NC(=O)Nc1nc(C(C)(C)C)cs1,-3,-26,35*,0,-18
CN(CC(=O)N1CC=C(c2ccccc2)CC1)S(=O)(=O)c1ccc2c(c1)c(=O)n(C)c(=O)n2C,4,-19,31*,-1,4
CSCCC(NC(=O)c1ccccc1)c1nc(-c2ccccc2)no1 (configuration not stated),nt,nt,-1,2,-6
O=C1c2ccccc2NC(c2cccs2)N1NS(=O)(=O)c1ccccc1 (configuration not stated),-2,-1,7,0,3
